Compound activity deposited in PubChem BioAssay by National Center for Advancing Translational Sciences (NCATS).
KB-3-1 tox: kills parental KB-3-1 adenocarcinoma cells | KB-3-1 viability, CellTiter-Glo ATP luminescence, 72 h | Potency, µM (top dose mostly 46.1 µM), usual class: cytotoxic | hit rate 1.4% among 400,000 | AID 1347075; also: potency is read from the fitted curve at half-maximal effect; nearly all actives have a fitted effect of over 60% in size
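Screening of KB-3-1 cells (DMEM, 10% FBS, phenol-red free) ran from lowest to highest compound concentration; after 72 h at 37 °C viability was read luminescently and curves fitted.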
KB-V1 MDR tox: KB-V1 MDR subline cytotoxicity | Potency, µM (series often up to 46.1 µM), usual class: cytotoxic | KB-V1 MDR cells viability, CellTiter-Glo, 72 h | hit rate 3.4% among 400,000; also: potency is read from the fitted curve at half-maximal effect; nearly all actives have a fitted effect of over 60% in size
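Following 72 h at 37 degrees C with compound, KB-V1 cell viability was read by CellTiter-Glo luminescence, medium being phenol-red-free DMEM plus 10% FBS; concentration-response parameters came from normalized, curve-fitted qHTS data.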
Giardia killer: Giardia lamblia killing; activity change, % at 7.66 µM, hits read low; hit rate 0.15% among 340,000; Giardia lamblia trophozoite viability; in the data active = activity change below about -80%; inconclusive = between about -30% and that limit;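 also: parasites exposed to compound for two days anaerobically before the ATP read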
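Luminescence from cellular ATP indicates surviving trophozoites (100 cells/well) following 48 hrs anaerobic compound treatment at 37 deg C; signal develops 15-30 min at room temperature.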
PI4K2A block: inhibitors of human PI4K2A | activity change, negative = inhibition, % at 76.9 µM | purified PI4K2A, ADP-Glo luminescence, 1 h; stronger effect = lower value | hit rate 0.13% among 420,000; in the data active = activity change below about -50%; inconclusive = mostly about -30% to -49%;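 also: -100% = wells without enzyme as full effect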
Target sequence (Q9BTU6 whole entry, looked up): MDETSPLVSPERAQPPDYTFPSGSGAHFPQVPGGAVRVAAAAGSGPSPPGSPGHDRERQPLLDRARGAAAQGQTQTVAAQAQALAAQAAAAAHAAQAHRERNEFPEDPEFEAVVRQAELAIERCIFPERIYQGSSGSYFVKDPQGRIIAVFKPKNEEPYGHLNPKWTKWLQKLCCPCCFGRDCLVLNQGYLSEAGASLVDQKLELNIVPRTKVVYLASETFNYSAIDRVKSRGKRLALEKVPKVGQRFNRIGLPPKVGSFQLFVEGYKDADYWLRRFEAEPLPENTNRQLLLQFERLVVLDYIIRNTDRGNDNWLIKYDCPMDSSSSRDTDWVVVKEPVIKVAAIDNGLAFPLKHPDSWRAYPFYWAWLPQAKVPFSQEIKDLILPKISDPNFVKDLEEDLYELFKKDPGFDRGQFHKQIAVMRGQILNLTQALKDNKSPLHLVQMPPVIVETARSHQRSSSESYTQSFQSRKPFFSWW
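Compounds are screened against recombinant PI4K2A using PI as substrate and ATP, the latter dispensed at 300 microM. Reactions run one hour at ambient temperature before ADP-Glo detection; full inhibition defined by wells lacking enzyme.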
A549 viability: kills or reduces viability of A549 cells in Nrf2 counter-screen | A549 ARE-Fluc cells, CellTiter-Fluor viability, 18-24 h | Potency, µM (highest dose often 46 µM), without a hit: top-dose activity change, negative = cytotoxicity, actives largely listed as inhibitors | hit rate 0.16% among 390,000; also: potency is read from the fitted curve at half-maximal effect
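A549 ARE-Fluc cells in 5% FBS OPTI-MEM, 5000 cells/well, rested 2 h then exposed to compounds in concentration-response for 18-24 h at 37 °C. Viability by CellTiter-Fluor fluorescence (Ex 405/Em 525) after 30 min; luciferase luminescence (BugLite, 15 min, RT) read afterwards.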
Nrf2 block: Nrf2 pathway inhibition; hit rate 2.1% among 360,000; AID 504444; Potency, µM (top dose mostly 46 µM), for inactives: at the highest dose activity change, negative = inhibition, most hits filed as inhibitors; A549 ARE-Fluc reporter, luciferase luminescence, 18-24 h; also: potency is read from the fitted curve at half-maximal effect; nearly all actives have a fitted effect of over 60% in size
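A549 ARE_Fluc cells, 5000/well, 5% FBS OPTI-MEM; compounds in dose-response, 18-24 h at 37 °C/5% CO2; CellTiter-Fluor viability read (Ex 405/Em 525), then BugLite luciferase luminescence = Nrf2 activity.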
* marks the source's active call; other numbers are inactive results; i = inactive; ? = inconclusive; . = no result given. The list is not random: actives were taken first. Their share in the collection is about 5.7%. Unless noted, calls follow the shape of the dose curve; as a rule, active = well fitted curve in the direction sought with a large enough effect; inconclusive = small, poorly fitted or top-dose-only effect, or another doubt; inactive = no such curve, though single readings can be large; an effect the other way counts as inactive or inconclusive. Unless noted, % is scaled to controls: 0 for no effect and ±100 for the full control effect.

SMILES | KB-3-1 tox | KB-V1 MDR tox | Giardia killer | PI4K2A block | A549 viability | Nrf2 block
COc1ccc2sc(N(CCCN(C)C)C(=O)c3ccc(S(=O)(=O)N4CCCC4)cc3)nc2c1 | i | i | -2 | -2 | 1% | ?
CC(C)Oc1ncnc2c1[nH]c1ccccc12 | ? | ? | -11 | 2 | -12% | 8.2µM*
CN(C)S(=O)(=O)c1cccc(NC(=O)CNc2cccc(S(=O)(=O)N3CCCCC3)c2)c1 | ? | i | . | -4 | . | .
COc1ccc(S[C@]2(C(=O)N3CCOCC3)CC(=O)N(C(=O)/C=C/c3ccccc3)[C@@H]2c2ccc(OC)cc2)cc1 | . | . | . | 1 | . | .
Oc1c(C(Nc2cccnc2)c2ccccc2F)ccc2cccnc12 (configuration not stated) | i | i | . | . | . | .
O=C(/C=C/c1ccco1)N1CCN(S(=O)(=O)c2cccc([N+](=O)[O-])c2)CC1 | i | 23µM* | -9 | 0 | 7% | -15%
COc1cccc(S(=O)(=O)NCc2ccc(C(=O)Nc3ccc(Cl)c(Cl)c3)cc2)c1 | ? | i | -14 | 2 | ? | .
O=C(NC1CCCCN(Cc2ccc(Cl)cc2)C1=O)c1cccs1 (configuration not stated) | . | . | . | -2 | . | .
O=c1[nH]c(C2CCN(S(=O)(=O)c3cccc(Cl)c3)CC2)nc2c1nnn2Cc1ccccc1 | i | i | 2 | -11 | ? | 15µM*
Cn1c(=O)n(C)c2cc(NC(=O)COc3ccc(F)cc3F)ccc21 | i | i | 3 | -1 | -2% | ?
O=c1c2ccccc2nc(-c2ccccc2)n1CCN1CCOCC1 | i | i | -15 | -5 | -14% | -20%
COc1ccc(OCC(=O)Nc2ccc(C)c(S(=O)(=O)N(C)C)c2)cc1 | i | i | 1 | -4 | 2% | ?
CCCSc1nc2c(c(=O)[nH]c(=O)n2C)n1Cc1ccccc1 | i | ? | -28 | 0 | 8% | -23%
N#Cc1ccc(C(=O)Oc2coc(CSc3ncccn3)cc2=O)cc1 | . | . | . | -5 | . | .
CCCCC[C@@H](C)N1C[C@@H](COCc2ccccc2)Oc2cc(N3CCC[C@@H]3CO)ccc2S1(=O)=O | ? | 16µM* | . | -2 | . | .
COC(=O)[C@]12C[C@H](CC(=O)NCCC(C)C)C(=O)N(CCC3=CCCCC3)C1=C[C@H](C1CCCC1)O[C@@H]2C | . | . | . | -3 | . | .
COc1ccc(C2Nc3ccccc3C(=O)N2Cc2ccccc2)cc1COc1ccc(C)cc1 (configuration not stated) | . | . | . | . | 2% | -8%
O=C(Nc1cccnc1)c1ccc(Cl)c(S(=O)(=O)N2CCc3ccccc32)c1 | i | ? | 9 | 3 | 2% | ?
CC(c1ccccc1)N1CC[C@H]2C=CC[C@@H](C(=O)Nc3cccc(Cl)c3)[C@H]2C1=O (some centres not stated) | . | . | . | 2 | . | .
O=c1c2ccccc2n(Cc2ccno2)n1[C@@H](Cc1ccccc1)Cn1cc(C2CCCC2)nn1 | . | . | . | 2 | . | .
Cc1ccc(C(=O)Nc2sc3c(c2C(=O)O)CCCCC3)o1 | 16µM* | ? | -16 | ? | ? | ?
O=C(Nc1nc2c(Br)cccc2s1)c1ccc2c(c1)OCCO2 | . | . | . | -5 | . | .
CCCCn1c(SCC#N)nc2ccccc2c1=O | i | i | -4 | . | 3% | -23%
CCCn1c(=O)c(C(=O)Nc2ccccc2C)c(O)c2ccccc21 | i | 21µM* | 30 | -2 | 7% | 3%
OCCNc1nc(SCc2ccccc2)nc2sc3c(c12)CCC3 | i | 7.3µM* | 15 | 1 | 0% | -28%
SMILES | KB-3-1 tox | KB-V1 MDR tox | Giardia killer | PI4K2A block | A549 viability | Nrf2 block
C/C(=N\NC(N)=S)c1ccc(-n2ccnc2)cc1 | i | i | -9 | -2 | -6% | 7%
Cc1ccc(NC(=O)c2ccc(Cl)c(S(=O)(=O)N3CCCCC3)c2)nc1 | i | ? | -6 | 8 | -7% | 21µM*
COc1ccc(N2CCc3c(C)nc4c(OC)cccc4c32)cc1 | 4.6µM* | ? | 5 | 3 | -17% | 14%
O=C(/C=C/c1ccccc1Cl)Nc1cccc([S+](=O)([O-])Nc2ccccc2F)c1 | ? | i | . | . | . | .
CC(=Nc1ccc(Br)cc1)c1sc2ccccc2c1O | i | i | -16 | 9 | 8% | ?
Cn1c(=O)c2c(nc(NCc3ccccc3)n2Cc2ccccc2)n(C)c1=O | i | i | . | -4 | -1% | ?
COc1ccc(NC(=O)CC2C(=O)N(C)C(=S)N2CCc2ccc(F)cc2)cc1 (configuration not stated) | ? | ? | -4 | -2 | ? | 23µM*
Cc1ccc(CNC(=O)CSc2nc3ccsc3c(=O)n2NC(=O)c2ccccc2)cc1 | i | i | -2 | 2 | . | 26%
CNc1nc(-c2ccc3c(c2)CCN3C(=O)CC(C)(C)C)c(C)s1 | i | i | 9 | -3 | 0% | ?
Nc1c(C(=O)Nc2ccccc2F)sc2nc3c(cc12)CCCCCC3 | 13µM* | 6.5µM* | . | 2 | -9% | 17%
COc1ccc(OC2CCN(S(=O)(=O)c3ccc(C(C)=O)cc3)CC2)cc1 | i | i | -12 | -10 | -2% | 21µM*
Cc1cccc(C(=O)N2N=C(c3ccc(NS(C)(=O)=O)cc3)CC2c2cccs2)c1 (configuration not stated) | i | i | -18 | -2 | -19% | 23µM*
COc1cccc(Cn2c(=S)[nH]c3ccc(N4CCOCC4)cc3c2=O)c1 | i | 3.7µM* | 0 | -1 | 0% | -23%
CCOC(=O)c1c(C)c(C(=O)Nc2ccc3c(c2)OCCO3)c(C)n1C | ? | 15µM* | -9 | 2 | -11% | .
CN(c1cccc(NC(=O)c2ccc(N(C)S(=O)(=O)c3ccccc3)cc2)c1)S(C)(=O)=O | i | ? | -10 | -4 | -15% | 15µM*
O=CNc1cc(-c2ccccc2Oc2ccccc2)cn2c(-c3ccc(F)cc3)cnc12 | ? | ? | . | -3 | . | .
CCOC(=O)c1cc2c(C)n(-c3ccc(OCC)cc3)c(C)c2ccc1=O | ? | 2.6µM* | -6 | 4 | -7% | ?
Cc1nc([N+](=O)[O-])c(Br)n1CC(=O)c1ccc(Cl)cc1 | 18µM* | ? | 3 | 15 | -22% | .
Cc1cc(C)cc(NC(=S)Nc2ccc(Cl)c(Cl)c2)c1 | i | ? | 5 | 2 | -17% | ?
O=C(Nc1c(-c2ccc3c(c2)OCO3)[nH][nH]c1=O)c1ccccc1 | i | i | . | -60* | . | .
CCN(CC(=O)Nc1cccc(OC)c1)c1ncnc2sc(C)c(C)c12 | ? | 2.3µM* | 10 | 2 | -6% | 21µM*
N#CC(c1ccc(F)cc1)c1ccc(C(=O)c2ccc(F)cc2)cc1 (configuration not stated) | ? | i | -4 | -1 | -11% | 15µM*
